Article PMC5540273 (PLoS ONE, 2017)
Several values for one entry are separate records, joined by “and”; a condition that tells them apart may be missing. Equal entries are not always repeated. Where two headings read alike, the source gives them in different places.

Experiments:
LTK = settings: concentration: 1 μM, replicates: in singlicate, n = 1
LYN = settings: concentration: 1 μM, replicates: in singlicate; n = 1
LZK = system: T1, LZK; settings: concentration: 1 μM, replicates: in singlicate, n = 1
T1 construct: gene MAP3K13

MAK = settings: concentration: 1 μM, replicates: in singlicate; n = 1
MAP3K15 = settings: concentration: 1 μM, replicates: in singlicate, n = 1
MAP3K1 = settings: concentration: 1 μM, replicates: in singlicate, n = 1
MAP3K2 = settings: concentration: 1 μM, replicates: in singlicate, n = 1
MAP3K3 = settings: concentration: 1 μM, replicates: in singlicate, n = 1
MAP3K4 = settings: concentration: 1 μM, replicates: in singlicate, n = 1
MAP4K2 = settings: concentration: 1 μM, replicates: in singlicate, n = 1
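Note: KINOMEscan kinase panel screen.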

SMILES	%Inh (LTK) [%]	%Inh (LYN) [%]	%Inh (LZK) [%]	%Inh (MAK) [%]	%Inh (MAP3K15) [%]	%Inh (MAP3K1) [%]	%Inh (MAP3K2) [%]	%Inh (MAP3K3) [%]	%Inh (MAP3K4) [%]	%Inh (MAP4K2) [%]	%Inh (LTK; 1 µM)	%Inh (LZK; 1 µM)	%Inh (MAP3K15; 1 µM)	%Inh (MAP3K1; 1 µM)	%Inh (MAP3K2; 1 µM)	%Inh (MAP3K3; 1 µM)	%Inh (MAP3K4; 1 µM)	%Inh (MAP4K2; 1 µM)
CN1c2ccc(CNc3ccc(F)cc3)cc2-c2c(cnn2C)S1(=O)=O	0	3	0	3	0	0	11	25	12	0	–	–	–	–	–	–	–	–
COc1ccc(COc2cc(-n3cnc4ccccc43)sc2C(N)=O)cc1 [GSK1024304]	6	0	0	0	0	0	0	0	20	0	–	–	–	–	–	–	–	–
Cc1c2ccc(N(C)c3ccnc(Nc4cccc(S(N)(=O)=O)c4)n3)cc2nn1Cc1ccccc1.Cl.Cl [GW787226]	45	84	0	0	0	0	31	0	22	0	–	–	–	–	–	–	–	–
CN(C(=O)c1ccc(-c2cc(-c3c[nH]nc3-c3ccccn3)ccn2)cc1)C1CCOCC1 [GW810083]	0	0	0	6	0	0	0	0	0	0	–	–	–	–	–	–	–	–
O=C(NOCC1CC1)c1ccc(F)c(F)c1Nc1ccc(I)cc1Cl	0	0	0	0	0	0	0	0	0	0	–	–	–	–	–	–	–	–
NS(=O)(=O)CCc1cccc(Nc2nccc(-c3c(-c4cccc(NC(=O)c5c(F)cccc5F)c4)nn4ccccc34)n2)c1 [GSK336735]	39	97.8	0	22	5	13	88	79	76	0	–	–	–	–	–	–	–	–
O=c1cc(N2CCOCC2)nc2n(Cc3cccc(F)c3)ccn12 [GSK2297430]	68	0	0	21	0	17	0	0	10	0	–	–	–	–	–	–	–	–
O=C(Nc1cccc(-c2nn3ncccc3c2-c2ccnc(Nc3cccc(C(F)(F)F)c3)n2)c1)c1c(F)cccc1F [GSK299495]	3	87	12	0	0	15	24	0	33	0	–	–	–	–	–	–	–	–
NS(=O)(=O)c1cccc(-c2ccc3nccc(-c4cccc(S(N)(=O)=O)c4)c3c2)c1 [GW867253]	0	0	1	0	0	8	15	0	12	9	–	–	–	–	–	–	–	–
COC(=O)Nc1nc2cc(Oc3ccc(NC(=O)Nc4cc(F)ccc4F)cc3)ccc2[nH]1.Cl [GW701424]	0	19	37	18	0	0	2	0	0	0	–	–	–	–	–	–	–	–
CCCCCc1nc2c(N)ncnc2n1CCCCC [SKF-97255]	6	0	0	0	0	18	29	0	10	0	–	–	–	–	–	–	–	–
Cl.Nc1ncnc2occ(-c3ccc(NC(=O)Nc4cc(C(F)(F)F)ccc4F)cc3)c12 [SB-707548]	97.2	75	40	6	5	34	8	17	25	62	–	–	–	–	–	–	–	–
O=c1cc(N2CCOCC2)nc2n(Cc3cccc4ccccc34)ccn12 [GSK2333389]	0	0	0	0	0	8	0	0	0	0	–	–	–	–	–	–	–	–
NCCNS(=O)(=O)c1ccc(-c2ccnc3[nH]ccc23)cc1 [GSK977617]	–	0	–	0	–	–	–	–	–	–	37% and 0%	22% and 3%	4% and 0%	8% and 11%	83% and 72%	63% and 56%	0% and 21%	47% and 38%
O=C(c1ccc(-c2cc(-c3c[nH]nc3-c3ccccn3)ccn2)cc1)N1CCOCC1 [GW812171]	4	0	0	0	0	0	22	0	9	0	–	–	–	–	–	–	–	–
CN1c2ccc(NCc3ccc(F)cc3)cc2-c2c(cnn2C)S1(=O)=O	0	0	0	0	0	0	0	5	11	0	–	–	–	–	–	–	–	–
C[C@@H](Oc1cc(-n2cnc3ccc(NC(=O)NC(C)(C)C)cc32)sc1C(N)=O)c1ccccc1Cl [GSK346294]	13	4	37	0	0	35	0	0	0	0	–	–	–	–	–	–	–	–
COc1ccc(Nc2ncc(C#N)c(Nc3ccccc3C(N)=O)n2)cc1N1CCN(C)CC1.Cl [GSK1558669]	89	93.9	97.5	66	73	38	99.2	99.8	99.9	98.8	–	–	–	–	–	–	–	–
CCn1cnc2c(N)ncnc21 [GW345098]	16	0	3	0	6	18	9	20	11	19	–	–	–	–	–	–	–	–
NCC(NC(=O)c1cc(-c2cn[nH]c2)c(-c2ccnc3[nH]ccc23)s1)c1ccccc1.O=C(O)C(F)(F)F.O=C(O)C(F)(F)F (stereo not drawn) [GSK1325775]	0	0	0	16	21	12	8	0	20	84	–	–	–	–	–	–	–	–
O=c1cc(N2CCOCC2)nc2n(Cc3cccc(C(F)(F)F)c3)ccn12 [GSK2297543]	16	0	0	31	0	5	10	0	13	0	–	–	–	–	–	–	–	–
O=C(NCCNc1ccnc(Nc2ccc(F)cc2)n1)Nc1ccccc1F [GSK1379880]	0	0	0	0	14	0	0	0	29	0	–	–	–	–	–	–	–	–
Cc1ccc(NC(=O)c2ccnc(N3CCN(C)CC3)c2)cc1-c1ccc(C(=O)NCC2CC2)cc1 [GW775604]	0	0	0	0	0	0	0	0	0	0	–	–	–	–	–	–	–	–
N#Cc1ccc(-c2cc(-c3c[nH]nc3-c3ccccn3)ccn2)cc1 [GW693028]	0	0	0	21	0	6	0	0	24	0	–	–	–	–	–	–	–	–
COc1cc2c(cc1OC[C@@H](O)CO)ncc1c3ccc(C#N)cc3[nH]c21	0	0	8	0	42	0	0	6	0	17	–	–	–	–	–	–	–	–
COc1ccc(Nc2nccc(N3CCC(NC(=O)Nc4cccc(C(C)=O)c4)C3)n2)cc1 (stereo not drawn) [GSK1379731]	0	0	0	29	0	14	4	0	19	0	–	–	–	–	–	–	–	–
Cc1c(Cn2c(C)nn3c(=O)cc(N4CCOC(C)C4)nc23)cccc1C(F)(F)F (stereo not drawn) [GSK2344444]	0	0	0	15	10	16	9	0	0	0	–	–	–	–	–	–	–	–
O=C(NCCCN1CCOCC1)c1cccc(Nc2nccc(Nc3ccc(Oc4ccccc4)cc3)n2)c1 [GW663929]	0	72	28	36	0	0	0	0	0	13	–	–	–	–	–	–	–	–
CC(C)Oc1ccc2c(-c3ccnc(Nc4ccc(N5CCN(C)CC5)cc4)n3)cnn2n1 [GW696155]	0	34	10	0	11	39	83	67	74	28	–	–	–	–	–	–	–	–
Nc1nccc(-c2c(-c3ccc(F)cc3)ncn2C2CCN(CC(F)(F)F)CC2)n1 [SB-236560]	100	13	7	29	0	0	0	0	0	0	–	–	–	–	–	–	–	–
